How the values were obtained:
Test in all cases: log2 ratio of Biotin-Ahx-Ub-VS probe labelling (fragment/DMSO); higher = less target engagement (more negative = stronger competition), active = hit call of the paper (q ≤ 0.05, log2 ratio ≤ -1)
Details in all cases: compound concentration: 200 uM; treatment time: 3 h
USP19 = biological target: T1, USP19 (UniProt O94966)
T1 sequence (whole entry): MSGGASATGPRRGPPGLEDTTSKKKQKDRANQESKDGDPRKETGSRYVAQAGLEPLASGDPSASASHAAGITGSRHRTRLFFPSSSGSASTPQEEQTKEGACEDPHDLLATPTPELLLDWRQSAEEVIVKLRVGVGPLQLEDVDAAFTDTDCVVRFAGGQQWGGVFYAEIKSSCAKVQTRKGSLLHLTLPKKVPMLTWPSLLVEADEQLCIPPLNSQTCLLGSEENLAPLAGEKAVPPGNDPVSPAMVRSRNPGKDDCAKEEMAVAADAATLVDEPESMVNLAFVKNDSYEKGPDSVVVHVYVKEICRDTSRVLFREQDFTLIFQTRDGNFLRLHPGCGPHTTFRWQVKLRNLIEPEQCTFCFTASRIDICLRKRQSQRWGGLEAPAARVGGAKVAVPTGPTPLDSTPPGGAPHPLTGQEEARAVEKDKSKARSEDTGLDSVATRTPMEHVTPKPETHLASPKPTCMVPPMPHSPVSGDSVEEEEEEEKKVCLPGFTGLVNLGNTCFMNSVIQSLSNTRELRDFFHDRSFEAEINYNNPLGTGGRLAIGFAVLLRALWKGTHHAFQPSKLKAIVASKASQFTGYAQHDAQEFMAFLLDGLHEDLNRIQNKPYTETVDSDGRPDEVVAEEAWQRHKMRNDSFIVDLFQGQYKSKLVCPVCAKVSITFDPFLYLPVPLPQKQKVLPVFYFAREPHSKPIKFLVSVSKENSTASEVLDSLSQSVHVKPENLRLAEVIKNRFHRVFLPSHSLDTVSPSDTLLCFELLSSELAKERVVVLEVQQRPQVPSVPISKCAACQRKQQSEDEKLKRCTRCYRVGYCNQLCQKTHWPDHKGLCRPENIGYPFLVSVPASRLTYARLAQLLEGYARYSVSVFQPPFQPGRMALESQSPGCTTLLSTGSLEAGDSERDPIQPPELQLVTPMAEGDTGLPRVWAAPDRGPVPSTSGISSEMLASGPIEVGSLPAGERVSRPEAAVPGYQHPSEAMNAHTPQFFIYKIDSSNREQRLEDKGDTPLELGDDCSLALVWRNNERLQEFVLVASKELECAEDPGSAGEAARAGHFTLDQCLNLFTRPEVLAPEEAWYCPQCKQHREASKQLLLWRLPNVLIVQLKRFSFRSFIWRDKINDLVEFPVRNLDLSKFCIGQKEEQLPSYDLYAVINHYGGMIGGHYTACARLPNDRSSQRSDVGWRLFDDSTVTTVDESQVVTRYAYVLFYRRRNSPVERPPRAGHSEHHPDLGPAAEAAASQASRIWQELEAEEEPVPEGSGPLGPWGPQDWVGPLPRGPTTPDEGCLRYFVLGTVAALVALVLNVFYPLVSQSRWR
Outline: (§1)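 HEK293T lysate in Tris/CHAPS/IGEPAL buffer with protease inhibitors (495 µg per sample) was given fragment at 200 µM or vehicle for 3 h, in triplicate. It then received Biotin-Ahx-Ub-VS at 0.5 µM final for 1 h. Labelled DUBs were NeutrAvidin-enriched, digested with LysC and trypsin, and run by diaPASEF LC-MS/MS. Values are average log2 fragment/vehicle ratios by unpaired t-test on global-median-normalised Spectronaut quantities of proteins with ≥2 unique peptides.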

USP22 = biological target: T2, USP22 (UniProt Q9UPT9)
T2 sequence (whole entry): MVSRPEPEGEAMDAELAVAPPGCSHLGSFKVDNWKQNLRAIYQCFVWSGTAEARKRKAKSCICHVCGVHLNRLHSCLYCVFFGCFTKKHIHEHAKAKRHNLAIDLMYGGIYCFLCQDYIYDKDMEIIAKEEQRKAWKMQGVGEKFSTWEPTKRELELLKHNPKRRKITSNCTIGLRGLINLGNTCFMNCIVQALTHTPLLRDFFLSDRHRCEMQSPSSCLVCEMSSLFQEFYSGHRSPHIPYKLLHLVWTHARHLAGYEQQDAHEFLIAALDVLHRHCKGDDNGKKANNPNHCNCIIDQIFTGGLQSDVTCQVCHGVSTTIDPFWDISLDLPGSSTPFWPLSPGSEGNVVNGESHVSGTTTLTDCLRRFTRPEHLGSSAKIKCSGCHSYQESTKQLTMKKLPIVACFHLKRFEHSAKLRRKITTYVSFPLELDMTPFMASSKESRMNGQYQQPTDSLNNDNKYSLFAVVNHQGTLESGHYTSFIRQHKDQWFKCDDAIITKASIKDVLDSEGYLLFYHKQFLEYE
Outline: as §1

USP24 = USP24 (UniProt Q9UPU5)
Chain of USP24 (Q9UPU5 whole entry): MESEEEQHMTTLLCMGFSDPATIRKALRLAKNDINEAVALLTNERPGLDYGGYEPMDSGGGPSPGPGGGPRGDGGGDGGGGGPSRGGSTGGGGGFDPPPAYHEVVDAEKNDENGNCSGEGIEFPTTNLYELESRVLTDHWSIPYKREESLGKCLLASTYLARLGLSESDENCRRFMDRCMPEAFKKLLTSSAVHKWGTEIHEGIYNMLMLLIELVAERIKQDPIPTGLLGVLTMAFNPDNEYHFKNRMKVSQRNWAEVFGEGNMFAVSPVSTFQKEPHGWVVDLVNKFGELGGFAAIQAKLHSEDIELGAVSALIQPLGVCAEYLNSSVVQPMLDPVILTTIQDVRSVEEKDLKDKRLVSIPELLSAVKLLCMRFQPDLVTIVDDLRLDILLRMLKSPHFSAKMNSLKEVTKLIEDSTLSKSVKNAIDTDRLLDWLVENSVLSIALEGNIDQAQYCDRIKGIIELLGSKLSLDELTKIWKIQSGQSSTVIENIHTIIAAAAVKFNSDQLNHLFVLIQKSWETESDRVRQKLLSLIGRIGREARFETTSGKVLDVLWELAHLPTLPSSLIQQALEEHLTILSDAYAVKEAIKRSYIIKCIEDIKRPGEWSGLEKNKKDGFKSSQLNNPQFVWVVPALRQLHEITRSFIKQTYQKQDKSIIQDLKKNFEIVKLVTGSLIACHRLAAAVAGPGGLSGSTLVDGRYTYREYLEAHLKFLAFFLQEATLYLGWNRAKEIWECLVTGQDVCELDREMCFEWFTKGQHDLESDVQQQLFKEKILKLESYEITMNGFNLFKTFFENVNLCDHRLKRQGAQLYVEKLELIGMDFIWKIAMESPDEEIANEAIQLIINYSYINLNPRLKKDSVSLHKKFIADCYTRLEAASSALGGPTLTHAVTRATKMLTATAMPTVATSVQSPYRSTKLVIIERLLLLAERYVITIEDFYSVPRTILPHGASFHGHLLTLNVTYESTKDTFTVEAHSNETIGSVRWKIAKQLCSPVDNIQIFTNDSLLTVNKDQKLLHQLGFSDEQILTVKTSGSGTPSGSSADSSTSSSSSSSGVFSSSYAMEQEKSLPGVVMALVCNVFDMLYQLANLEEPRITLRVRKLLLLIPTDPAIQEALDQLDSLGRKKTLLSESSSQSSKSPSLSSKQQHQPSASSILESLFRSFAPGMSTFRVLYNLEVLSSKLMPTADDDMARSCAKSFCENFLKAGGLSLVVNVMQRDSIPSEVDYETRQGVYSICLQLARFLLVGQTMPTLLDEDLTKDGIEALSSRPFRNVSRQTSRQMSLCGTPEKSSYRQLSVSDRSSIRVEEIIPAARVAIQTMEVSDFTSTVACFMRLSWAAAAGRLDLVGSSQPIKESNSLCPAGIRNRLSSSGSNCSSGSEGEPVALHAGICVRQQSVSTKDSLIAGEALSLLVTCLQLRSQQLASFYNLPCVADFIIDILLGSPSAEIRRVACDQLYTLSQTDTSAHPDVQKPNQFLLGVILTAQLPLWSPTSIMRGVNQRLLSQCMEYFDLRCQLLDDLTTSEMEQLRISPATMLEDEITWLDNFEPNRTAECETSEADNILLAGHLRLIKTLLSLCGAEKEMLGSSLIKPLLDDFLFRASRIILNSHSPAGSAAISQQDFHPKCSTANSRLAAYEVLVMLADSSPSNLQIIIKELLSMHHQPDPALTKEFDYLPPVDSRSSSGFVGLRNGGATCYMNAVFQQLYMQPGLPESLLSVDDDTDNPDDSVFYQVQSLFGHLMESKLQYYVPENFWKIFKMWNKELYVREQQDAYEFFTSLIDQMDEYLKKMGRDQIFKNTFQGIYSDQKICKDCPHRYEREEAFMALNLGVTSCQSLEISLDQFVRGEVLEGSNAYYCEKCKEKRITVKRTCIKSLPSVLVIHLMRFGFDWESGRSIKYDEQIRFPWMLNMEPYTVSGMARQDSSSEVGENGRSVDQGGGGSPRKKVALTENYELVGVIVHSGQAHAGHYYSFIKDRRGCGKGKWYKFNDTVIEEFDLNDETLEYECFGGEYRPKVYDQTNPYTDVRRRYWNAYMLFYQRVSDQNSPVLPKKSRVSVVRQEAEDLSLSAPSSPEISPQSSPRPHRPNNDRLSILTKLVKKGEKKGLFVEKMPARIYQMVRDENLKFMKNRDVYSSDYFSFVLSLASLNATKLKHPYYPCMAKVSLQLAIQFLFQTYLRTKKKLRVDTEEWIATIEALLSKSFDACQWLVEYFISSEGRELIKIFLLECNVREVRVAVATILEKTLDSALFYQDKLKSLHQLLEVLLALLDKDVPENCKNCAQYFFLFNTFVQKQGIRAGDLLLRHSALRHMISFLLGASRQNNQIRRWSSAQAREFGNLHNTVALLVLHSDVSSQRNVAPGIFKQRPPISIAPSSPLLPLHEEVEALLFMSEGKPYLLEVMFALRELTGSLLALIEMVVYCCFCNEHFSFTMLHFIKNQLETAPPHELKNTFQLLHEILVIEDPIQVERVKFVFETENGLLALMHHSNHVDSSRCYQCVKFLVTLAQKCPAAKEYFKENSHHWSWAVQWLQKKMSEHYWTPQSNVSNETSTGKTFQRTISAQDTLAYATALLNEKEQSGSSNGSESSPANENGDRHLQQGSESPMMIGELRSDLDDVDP
Outline: as §1

USP25 = biological target: T3, USP25 (UniProt Q9UHP3)
T3 sequence (whole entry): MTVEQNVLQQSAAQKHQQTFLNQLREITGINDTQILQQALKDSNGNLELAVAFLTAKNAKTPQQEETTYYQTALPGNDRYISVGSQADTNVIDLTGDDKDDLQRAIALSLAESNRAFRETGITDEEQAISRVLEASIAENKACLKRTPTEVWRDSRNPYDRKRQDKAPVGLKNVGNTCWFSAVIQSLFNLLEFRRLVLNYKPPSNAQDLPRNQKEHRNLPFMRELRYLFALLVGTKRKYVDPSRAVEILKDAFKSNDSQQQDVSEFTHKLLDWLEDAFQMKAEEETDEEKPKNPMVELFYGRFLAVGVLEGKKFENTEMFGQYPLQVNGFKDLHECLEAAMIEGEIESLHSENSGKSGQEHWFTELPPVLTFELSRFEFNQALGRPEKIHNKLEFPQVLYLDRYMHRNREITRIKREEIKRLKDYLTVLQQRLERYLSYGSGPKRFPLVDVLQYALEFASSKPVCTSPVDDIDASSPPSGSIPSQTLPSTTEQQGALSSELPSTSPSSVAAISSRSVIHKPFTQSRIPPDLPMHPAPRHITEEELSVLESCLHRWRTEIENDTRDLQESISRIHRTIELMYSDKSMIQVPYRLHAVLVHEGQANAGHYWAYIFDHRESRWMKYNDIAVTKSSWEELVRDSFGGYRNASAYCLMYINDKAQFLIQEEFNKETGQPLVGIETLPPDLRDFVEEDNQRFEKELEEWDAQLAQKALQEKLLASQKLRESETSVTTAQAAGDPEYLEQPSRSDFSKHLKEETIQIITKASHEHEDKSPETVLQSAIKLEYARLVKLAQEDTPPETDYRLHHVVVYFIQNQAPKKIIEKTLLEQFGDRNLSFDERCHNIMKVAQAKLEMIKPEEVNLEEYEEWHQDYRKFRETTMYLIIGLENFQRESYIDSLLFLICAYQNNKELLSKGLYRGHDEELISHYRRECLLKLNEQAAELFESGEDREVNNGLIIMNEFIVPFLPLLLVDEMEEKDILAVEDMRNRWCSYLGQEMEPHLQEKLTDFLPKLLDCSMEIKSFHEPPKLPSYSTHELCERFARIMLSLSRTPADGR
Outline: as §1

USP28 = biological target: T4, USP28 (UniProt Q96RU2)
T4 sequence (whole entry): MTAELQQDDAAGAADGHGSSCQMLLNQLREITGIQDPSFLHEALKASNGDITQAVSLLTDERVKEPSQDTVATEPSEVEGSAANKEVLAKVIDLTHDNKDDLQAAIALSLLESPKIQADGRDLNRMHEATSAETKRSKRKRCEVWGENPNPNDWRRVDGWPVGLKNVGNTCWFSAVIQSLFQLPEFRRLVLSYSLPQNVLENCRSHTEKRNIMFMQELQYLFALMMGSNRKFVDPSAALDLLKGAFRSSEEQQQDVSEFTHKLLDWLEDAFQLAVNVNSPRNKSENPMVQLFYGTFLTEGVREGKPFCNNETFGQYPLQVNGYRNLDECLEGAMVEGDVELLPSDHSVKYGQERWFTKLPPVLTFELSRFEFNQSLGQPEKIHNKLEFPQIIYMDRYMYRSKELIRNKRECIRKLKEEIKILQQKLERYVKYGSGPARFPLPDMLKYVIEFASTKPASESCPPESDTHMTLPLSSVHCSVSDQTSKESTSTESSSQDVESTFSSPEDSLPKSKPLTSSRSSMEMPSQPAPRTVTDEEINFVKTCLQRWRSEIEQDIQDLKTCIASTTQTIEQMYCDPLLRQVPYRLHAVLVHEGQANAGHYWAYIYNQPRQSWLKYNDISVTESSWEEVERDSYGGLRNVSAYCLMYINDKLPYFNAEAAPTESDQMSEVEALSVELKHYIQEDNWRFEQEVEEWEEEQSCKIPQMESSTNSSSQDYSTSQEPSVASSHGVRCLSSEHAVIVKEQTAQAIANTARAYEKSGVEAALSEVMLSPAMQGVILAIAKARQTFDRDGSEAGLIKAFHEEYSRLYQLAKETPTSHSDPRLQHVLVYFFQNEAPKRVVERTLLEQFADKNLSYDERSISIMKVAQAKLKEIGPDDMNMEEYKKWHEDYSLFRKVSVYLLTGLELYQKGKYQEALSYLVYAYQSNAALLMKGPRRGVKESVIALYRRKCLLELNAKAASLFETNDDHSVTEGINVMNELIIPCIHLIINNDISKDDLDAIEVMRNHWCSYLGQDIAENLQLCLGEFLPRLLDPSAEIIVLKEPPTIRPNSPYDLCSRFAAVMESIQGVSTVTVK
Outline: as §1

Measured: log2 ratio of Biotin-Ahx-Ub-VS probe labelling

O=C(CCl)N1CCN2C(=O)CCC2C1 (stereo not given)
inactive: USP19 0.0407 | USP22 -0.0658 | USP24 0.14 | USP25 -0.508 | USP28 -0.38
